Where “and” joins values, the source holds several entries; their conditions need not be identical. Identical values can stand only once. Unmarked numbers belong to inactive results. Inconclusive results are not listed. Where a call stands in place of a potency, no number is given. Calls of active or inactive are those of the source. Unless noted, calls come from the whole dose curve; as a rule, active = well fitted curve in the direction sought with a large enough effect in the repeat runs; inconclusive = weak or mixed curves; inactive = flat fitted curve, though single readings scatter.
How the values were obtained:
[1] = qHTS assay to test for compound auto fluorescence at 535 nm (green) in HEK293 cells (AID 720680)
[2] = qHTS assay to test for compound auto fluorescence at 460 nm (blue) in HEK293 cell free culture (AID 720681)
Procedure, shortened: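 Compounds were added to cell-free DMEM with 10% FBS and fluorescence read directly. The blue channel used 405 nm excitation and 460 nm emission, with triamterene as the reference fluorophore.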

[3] = qHTS assay to test for compound auto fluorescence at 535 nm (green) in HEK293 cell free culture (AID 720682)
Procedure, shortened: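 Green-label autofluorescence (485 nm excitation, 535 nm emission) measured on compound added to cell-free culture medium (DMEM, 10% FBS). Output is expressed relative to fluorescein.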

[4] = qHTS assay to test for compound auto fluorescence at 590 nm (red) in HEK293 cell free culture (AID 720683)
Procedure, shortened: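 Cell-free wells of DMEM with 10% FBS received compound, and intrinsic fluorescence was read at excitation/emission 540/590 nm. Values expressed as equivalence to Rose Bengal sodium.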

[5] = qHTS assay to test for compound auto fluorescence at 590 nm (red) in HepG2 cell free culture (AID 720684)
Procedure, shortened: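 Auto fluorescence equivalency versus Rose Bengal sodium, red channel Ex/Em 540/590 nm; compounds in cell-free MEM/10% FBS; DMSO vehicle control.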

[6] = qHTS assay to test for compound auto fluorescence at 460 nm (blue) in HepG2 cell free culture (AID 720685)
Procedure, shortened: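 Cell-free plates of MEM plus 10% FBS received 23 nL compound or DMSO vehicle; blue-channel (405/460 nm) intensity scored against triamterene as reference fluorophore.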

[7] = qHTS assay to test for compound auto fluorescence at 460 nm (blue) in HepG2 cells (AID 720687)
Procedure, shortened: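 HepG2 cells in MEM with 10% FBS, attached overnight at 37 C, were exposed to compound or DMSO for 1 hr at 37 C, 5% CO2. Blue fluorescence was read at 405/460 nm, with triamterene as reference fluorophore.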

[8] = target: Glucocorticoid receptor (Homo sapiens) (UniProt P04150); experiment: qHTS assay to identify small molecule agonists of the glucocorticoid receptor (GR) signaling pathway (AID 720691; active = well fitted activation curve with a large enough effect in the signal ratio in the repeat runs, not every such curve was filed as active; the % refers to the signal ratio)
Procedure, shortened: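 Measures GR pathway activation through a GRE-beta-lactamase reporter stably integrated in HeLa cells, with 18 h compound treatment at 37 C and fluorescence detection using a FRET substrate.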

[9] = target: Glucocorticoid receptor (Homo sapiens) (UniProt P04150); experiment: qHTS assay to identify small molecule antagonists of the glucocorticoid receptor (GR) signaling pathway (AID 720692; active = well fitted inhibition curve with a large enough effect in the signal ratio in the repeat runs, not every such curve was filed as active; the % refers to the signal ratio; note: potency is the fitted concentration of half-maximal effect)
Procedure, shortened: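 Tox21 10K library screened in concentration-response for blockade of dexamethasone (5 nM final)-induced GRE-bla reporter activity in HeLa cells; 18 h treatment, fluorescence read.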

[10] = qHTS assay to test for compound auto fluorescence at 535 nm (green) in HepG2 cell free culture (AID 720686)

Sequence of Glucocorticoid receptor (Homo sapiens) (P04150 whole entry, looked up): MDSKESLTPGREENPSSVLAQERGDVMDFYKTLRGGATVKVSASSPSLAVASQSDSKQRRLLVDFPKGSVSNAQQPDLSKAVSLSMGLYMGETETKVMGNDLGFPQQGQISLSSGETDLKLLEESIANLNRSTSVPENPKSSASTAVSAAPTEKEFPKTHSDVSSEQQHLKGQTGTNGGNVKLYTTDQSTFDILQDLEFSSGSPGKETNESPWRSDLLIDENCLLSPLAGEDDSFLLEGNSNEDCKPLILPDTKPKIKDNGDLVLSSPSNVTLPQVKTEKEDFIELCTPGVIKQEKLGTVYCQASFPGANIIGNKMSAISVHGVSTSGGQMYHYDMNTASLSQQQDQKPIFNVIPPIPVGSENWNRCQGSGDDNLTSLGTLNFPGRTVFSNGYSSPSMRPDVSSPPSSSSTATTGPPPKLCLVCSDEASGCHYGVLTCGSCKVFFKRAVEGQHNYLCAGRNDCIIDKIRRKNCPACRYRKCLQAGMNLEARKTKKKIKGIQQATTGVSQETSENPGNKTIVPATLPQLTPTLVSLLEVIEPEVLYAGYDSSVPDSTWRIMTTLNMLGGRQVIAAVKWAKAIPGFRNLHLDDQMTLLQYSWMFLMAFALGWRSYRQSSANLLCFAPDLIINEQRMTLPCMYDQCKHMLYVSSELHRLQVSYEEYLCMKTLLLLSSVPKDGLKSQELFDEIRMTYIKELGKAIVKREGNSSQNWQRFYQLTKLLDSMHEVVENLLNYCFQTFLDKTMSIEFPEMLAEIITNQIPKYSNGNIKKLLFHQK

SMILES	outcome [1]	outcome [2]	outcome [3]	outcome [4]	outcome [5]	outcome [6]	outcome [7]	outcome [8]	Potency [9]	outcome [10]
OC(Cn1cncn1)(c1ccc(F)cc1)c1ccccc1F (centres undefined)	inactive	inactive	inactive	inactive	inactive	inactive	inactive	–	–	–
O=C(N[C@H]1CN2CCC1CC2)c1cc2ccoc2cn1	inactive	inactive	inactive	inactive	inactive	inactive	inactive	inactive	inactive	–
CC1(C)C(=O)NC(=O)NC1=O	inactive	inactive	inactive	inactive	inactive	inactive	inactive	inactive	inactive	–
N#CC(CCc1ccc(Cl)cc1)(Cn1cncn1)c1ccccc1 (centres undefined)	inactive	inactive	inactive	inactive	inactive	inactive	inactive	–	49 µM (active)	inactive
COP(=S)(OC)Oc1c(Cl)cc(C)cc1Cl	inactive	inactive	inactive	inactive	inactive	inactive	inactive	–	inactive	inactive
CNC(=O)Oc1ccccc1C1OCCO1	inactive	inactive	inactive	inactive	inactive	inactive	inactive	inactive	inactive	–
O=C(Cc1ccccc1)OCc1ccccc1	inactive	inactive	inactive	inactive	inactive	inactive	inactive	–	inactive	inactive
CC(C)CP(=S)(S)CC(C)C	inactive	inactive	inactive	inactive	inactive	inactive	inactive	–	inactive	–
CC1(C(=O)Nc2ccc(O)c(Cl)c2Cl)CCCCC1	inactive	inactive	inactive	inactive	inactive	inactive	inactive	–	–	–
CCOP(=O)(OCC)OP(=O)(OCC)OCC	inactive	inactive	inactive	inactive	inactive	inactive	inactive	–	–	–
CCOP(=S)(Oc1cnc(C(C)(C)C)nc1)OC(C)C (centres undefined)	inactive	inactive	inactive	inactive	inactive	inactive	inactive	inactive	inactive	–
CC(=O)CC(c1ccc(Cl)cc1)c1c(O)c2ccccc2oc1=O (centres undefined)	inactive	inactive	inactive	inactive	inactive	inactive	inactive	inactive	inactive	–
[Cl][Sn]([Cl])([Cl])[Cl]	inactive	inactive	inactive	inactive	inactive	inactive	inactive	–	inactive	inactive
ClC(Cl)C(Cl)Cl	inactive	inactive	inactive	inactive	inactive	inactive	inactive	–	inactive	–
c1coc(-c2nc3ccccc3[nH]2)c1	inactive	inactive	inactive	inactive	inactive	inactive	inactive	inactive	inactive	–
C[C@]1(O)CC[C@H]2[C@@H]3CCC4=CC(=O)CC[C@]4(C)[C@@]3(F)[C@@H](O)C[C@@]21C	inactive	inactive	inactive	inactive	inactive	inactive	inactive	–	1.51 µM (active) and 620 nM (active)	–
Cc1cc(C)nc(Nc2ccccc2)n1	inactive	inactive	inactive	inactive	inactive	inactive	inactive	inactive	inactive	–
O=c1oc2ccccc2c(O)c1C1CCCc2ccccc21 (centres undefined)	inactive	inactive	inactive	inactive	inactive	inactive	inactive	inactive	inactive	–
CC(=O)Nc1cc([As](=O)(O)O)ccc1O	inactive	inactive	inactive	inactive	inactive	inactive	inactive	inactive	inactive	–
COC(=O)C(C)Oc1ccc(Oc2ccc(Cl)cc2Cl)cc1 (centres undefined)	inactive	inactive	inactive	inactive	inactive	inactive	inactive	inactive	–	–
CCCCN(CCCCO)N=O	inactive	inactive	inactive	inactive	–	inactive	inactive	inactive	inactive	inactive

— PubChem BioAssay (Tox21)
